Experimental findings from PubChem BioAssay (NCI) are described below.

About 83,000 compounds went through this panel and 20% of them were active in at least one assay; those are over-represented in the sample as a whole.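 Note: values are percent growth. 100 is the growth of untreated cells, values between 100 and 0 indicate rising inhibition; between -100 and 0 indicates cell death.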 Values without a mark were called inactive. Calls of active or inactive are those of the source. How the source made its calls: active means growth percent below 10; inactive means the rest.

The test deals with LOX IMVI melanoma. As to the kind of experiment: NCI-60 one-dose screen, 48 h (100 = growth as untreated, 0 = no growth, -100 = all killed). The settings on record: 10 µM unless noted.
Consider `COc1cc(C(=O)c2c(N)ncn2-c2ccccc2)cc(OC)c1OC`, for which the growth was 91.9%.

On to `CCn1c2ccc(O)cc2c2c(C)c3c[n+](C(C)C)ccc3c(C)c21`, for which the growth is 30.9%. As for `Cc1cc2nc(-c3c(-c4ccc(F)cc4)nc4sccn34)[nH]c2cc1C`, the figure is 88.8%; as for `Oc1c(I)cc(-c2nc3ccccc3s2)cc1CN(Cc1ccccn1)Cc1ccccn1`, 3.14% (active). Turning to `CC(C)(CO)N(CCO)CCO`, the growth is 100%. Consider `CC1(C)CC[C@]2(C(=O)N3CCOCC3)CC[C@]3(C)C(=CC[C@@H]4[C@@]5(C)C/C(=C/c6ccncc6)C(=O)C(C)(C)[C@@H]5CC[C@]43C)[C@@H]2C1`, for which the growth was -84% (active). Turning to `Cc1cccc(NC(=O)CSc2nc3ccc([N+](=O)[O-])cc3[nH]2)c1`, the growth is 81.4%.

`COc1ccc(-c2oc(=O)ccc2-c2cc(OC)c(OC)c(OC)c2)cc1O`: the growth was 44.4%. On to `O=C(O)c1cccc(N/C=C/C(=O)c2cc3cc(Br)ccc3oc2=O)c1`, for which the growth was 97.9%. As for `CC[C@H](C)[C@H](NC(=O)[C@H](CCCNC(=N)N)NC(=O)[C@H](Cc1c[nH]c2ccccc12)NC(=O)[C@@H](NC(=O)[C@H](CCCCN)NC(=O)[C@H](CCCCN)NC(=O)[C@@H](NC(=O)[C@@H](NC(=O)[C@@H](NC(=O)[C@H](CCCCN)NC(=O)[C@H](Cc1ccccc1)NC(=O)[C@H](CCCCN)NC(=O)[C@H](CCCCN)NC(=O)[C@H](Cc1ccccc1)NC(=O)[C@@H](NC(=O)[C@@H](N)CCCCN)[C@@H](C)CC)[C@@H](C)O)[C@@H](C)CC)[C@@H](C)CC)C(C)C)C(=O)N[C@@H](Cc1ccccc1)C(=O)NCC(=O)N[C@@H](CCCNC(=N)N)C(=O)N[C@@H](Cc1ccccc1)C(N)=O`, the growth is -11% (active). Take `CCOC(=O)c1c(C)nc2c(c1N)CC(=O)N2Cc1cc(OC)c(OC)c(OC)c1`: the growth was 48.5%.

Turning to `Cc1c(Cl)cccc1C(=O)Nc1nc2c(s1)CN(C(=O)Nc1cccc(C(F)(F)F)c1)CC2`, the growth is 18.9%. As for `COc1cc2nc(Nc3cccc(F)c3)nc(Nc3cc(C)[nH]n3)c2cc1OC`, the figure is -82.3% [20 µM] (active); as for `CCC(CC)(N(CC(=O)O)CC(=O)O)C(CC)(CC)N(CC(=O)O)CC(=O)O`, 98.6%. In the case of `O=C(O)c1cn(C2CC2)c2cc(N3CCN(C(=O)N/N=C/c4ccccc4)CC3)c(F)cc2c1=O`, the growth was 80.7%. Then `COc1ncc2cc1NS(=O)(=O)c1cccc(c1)C(=O)NCC1=CC=C(S1)c1ncnc3c1SC2=C3C`, with -32.1% (active); and `CCOC(=O)c1c(-c2ccc(Cl)cc2)c(C#N)c2c(C#N)c(N)nn2c1N`, with 65.8%.

Regarding `O=C(/C=C/c1cccc(Cl)c1)c1cccc(OCCCCOc2cccc(C(=O)/C=C/c3cccc(Cl)c3)c2)c1`, the growth is 30.5%. With `NC(CSC(c1ccccc1)(c1ccccc1)c1ccc2c(c1)OCO2)C(=O)O` (stereo not given), the growth was 28.5%.

Turning to `O=C1NC(=O)c2c1c1c3ccccc3[nH]c1c1oc3ccc(F)cc3c21`, the growth is 66%. With `O=c1ccc2nc(C(F)(F)F)nn(-c3ccccc3)c-2c1`, the growth was 4.3% (active). As for `CCNc1nc(-c2ccc(F)cc2)c(C#N)c(=O)n1C`, the growth is 63.2%.

`Clc1nccc2c(-c3csc(-c4c[nH]c5ccccc45)n3)c[nH]c12`: the growth was 28.2%.

Regarding `C=C(C)[C@@H]1CC[C@]2(CO)CC[C@]3(C)[C@H](CC[C@@H]4[C@@]5(C)CCC(NCCc6ccc(O)cc6)C(C)(C)[C@@H]5CC[C@]43C)[C@@H]12` (stereo not given in full), the growth is -96.8% (active). For the compound `CCCCCCCCCCCCCCCCOC(=O)c1c(C)[nH]c(/C=C2\N=C(c3ccc[nH]3)C=C2OC)c1C`, the growth is -83.9% (active).

Turning to `COc1ccc(-c2ccc(-c3ccc(C(=N)N)cn3)s2)cc1`, the growth is 55%. Turning to `COc1cc(-c2nc(SCCC(C)C)nc(N3CCOCC3)c2C#N)cc(OC)c1OC`, the growth was 83.2%. For the compound `Cc1cc2oc(=O)cc(CP(=O)(O)O)c2cc1O`, the growth is 98.7%. Regarding `O=C1/C=C/[C@@H](O)[C@@H]2C[C@@H](O)C[C@H]2/C=C/CCC[C@H](CCOCc2ccccc2)O1`, the growth was -59.7% (active). With `O[C@@H](c1cc(C(F)(F)F)nc2c(C(F)(F)F)cccc12)[C@H]1CCCCN1`, the growth was 29.4%. In the case of `O=C1CCCc2nc3sc4c(=O)n(-c5ccccc5Cl)nnc4c3cc21`, the growth is 102%. In the case of `O=C(CCC(=O)c1nc2ncccc2[nH]1)NN1C(=O)CSC1c1ccc(Cl)cc1` (stereo not given), the growth was 91.4%. For `Cc1[nH]c(C(=O)Nc2cccc(OC3CCNCC3)c2)c(Cl)c1Cl`, the growth is 40.9%.

Take `CCOC(=O)C(=Cc1cccc(C#N)c1)C(=O)OCC`: the growth was -44.1% (active). As to `C=CCn1c(SCC(=O)Nc2ccc(C(=O)/C=C/c3ccc(OC)cc3)cc2)nnc1-c1ccccc1`, the growth was 87.2%. As to `COc1ccc(/C=C/C(=O)c2cc3c(N)c(C(=O)Nc4ccccc4C)sc3nc2C)cc1`, the growth is 18.7%. With `O=C1NC(=O)c2c1c1c3ccccc3[nH]c1c1oc3cc(Br)ccc3c21`, the growth was 59.9%. Then `CS(=O)(=O)Cc1cnc(C2OCCO2)s1`, with 100%; and `COc1ccc(C2=Nc3c(N)ncnc3NC(c3cccc(Nc4ccnc5cc(C(F)(F)F)ccc45)c3)C2)cc1` (stereo not given), with 61.8%; and `NS(=O)(=O)c1ccc(N/C=C/C(=O)c2cc3ccccc3oc2=O)cc1`, with 93%.
